Screens: PubChem BioAssay, Broad Institute
Glyco luc inh – N-linked glycosylation inhibition; reporter increase, % at 12.5 µM; 360,000 tested, 0.23% active; AID 588692; D54 ERlucT glycosylation luciferase reporter, 24 h; percent of 100 nM tunicamycin response;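 active means mean luciferase reporter signal, scaled so untreated is 0 and the glycosylation-blocking control 100, at or above a set limit in every replicate; inconclusive means mean reaches the limit but not every replicate does; inactive means mean below the limit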;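 further: luciferase carries N-glycosylation sites so blocking glycosylation raises the light; 0% = median of neutral control wells and 100% = median of 100 nM tunicamycin wells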
esBAF inh – inhibitors of esBAF chromatin remodeling in mouse ES cells; Bmi1-luciferase knock-in reporter, 24 h; 100% = twice the neutral-well signal; reporter increase, % at 12.5 µM; 350,000 tested, 2% active; AID 602393; in the data active means activation above about 40%; inconclusive means no clear call, values can overlap the other calls;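 further: 0% = median of the plate's neutral control wells and 100% = double that signal; a rise in the Bmi1 reporter signal indicates esBAF inhibition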
Vif imaging – HIV Vif inhibition; inhibition, % at 7.49 µM; HEK293T cells, Vif self-association by quenched fluorescence, imaging, 24 h; AID 602346; 340,000 tested, 0.35% active; in the data active means inhibition above about 50%, passing the limit was not always enough; inconclusive means no clear call, values can overlap the other calls; inactive means below about 31%
Wnt bcat act – activators of Wnt/beta-catenin signaling; Wnt/beta-catenin reporter cell assay, activator, plate reader; activation, % at 9.35 µM; 300,000 tested, 1.2% active; AID 743398; in the data active means activation above about 30%, passing the limit was not always enough; inconclusive means no clear call, values can overlap the other calls;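 further: 0% = neutral control wells and 100% = positive control wells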
PfHsp90 yeast 2 – growth inhibition of yeast expressing Plasmodium Hsp90 | S. cerevisiae expressing PfHsp90, BacTiter-Glo ATP, 48 h; yeast lacking PDR1 and PDR3 efflux regulators | inhibition, % at 9.4 µM | 310,000 tested, 0.32% active;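 active means every replicate shows inhibition above about 80%, whatever the replicate mean, limit read from the data; inconclusive means mean inhibition reaches the set limit but some replicate falls short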;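 further: 0% = DMSO neutral controls and 100% = 20 µM radicicol positive controls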
MITF act – activators of MITF-driven TRPM1 promoter activity in SK-MEL-5 cells; SK-MEL-5 TRPM1-promoter luciferase, 24 h; % of positive control, neutral wells = 0; activation, % at 12.5 µM; 300,000 tested, 0.75% active; AID 588334;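 active means mean activation of at least 80% with every replicate also reaching 80%; inconclusive means mean reaches 80% but some replicate falls short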;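 further: 0% = neutral control wells and 100% = parthenolide positive control wells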
Starred values were filed as active, the others as inactive; ? = inconclusive; . = no result shown. The list is not random: actives were taken first. Their share in the collection is about 3%.

SMILES	Glyco luc inh	esBAF inh	Vif imaging	Wnt bcat act	PfHsp90 yeast 2	MITF act
Oc1[nH]c2ccccc2c1N=Nc1cccc(Cl)c1	0	52*	?	17	10	35
Cc1ccc(N/C=C2/Sc3ccccc3NC2=O)cc1	-2	.	-2	37*	-3	56
COc1ccc(/C=C/C(=O)Nc2ccc3c(c2)CCC3)cc1OC	-2	47*	-6	.	-4	29
Cc1ccc(-c2cc(C(=O)NCc3ccco3)no2)cc1	-3	27	-3	23	-28	98*
Cc1ccc(C)c(N2CCN(c3ncnc4c3cnn4-c3ccccc3)CC2)c1	-10	5	-5	3	-1	7
Cc1cccc(Oc2coc3cc(OC(=O)c4cncc(Br)c4)ccc3c2=O)c1	0	34*	-2	3	8	2
CC(/C=N/NC(=O)Cc1cccn1C)=C\c1ccccc1	1	.	-2	.	-7	51
O=c1[nH]c(-c2ccc(O)cc2)nc2scc(-c3cccs3)c12	0	61*	0	-3	-13	114*
O=C(O)c1ccc(C2(c3ccc(C(=O)O)cc3)OC(=O)c3ccccc32)cc1	0	-3	1	-1	-2	-2
N#Cc1c(-c2ccccc2)ccnc1Oc1ccccc1	-2	49*	-1	.	-7	47
O=C(CSc1ccccc1)NCCc1ccc(F)cc1	2	9	-1	2	4	.
Nc1nc2ccc(C(=O)Nc3ccccc3)cc2s1	0	51*	-4	.	0	33
O=C(CSc1nc2ccc(Cl)cc2[nH]1)c1cccs1	0	?	-4	37*	-23	54
CN(/N=C/c1cc(Br)cc(Br)c1O)c1ccccc1	1	27	.	-1	-4	21
CCOc1ccc(Nc2nc3c(C)cccc3cc2C#N)cc1	1	-1	82*	0	-16	1
COc1ccc(-c2coc3cc(OC)cc(O)c3c2=O)cc1	-7	.	-8	.	2	96*
Cn1c(NCc2cccs2)nc2ccccc21	1	50*	.	.	8	32
CC(C)(C)c1ccc(C(=O)NC(=S)Nn2cnnc2)cc1	1	44*	-9	10	20	11
O=C(N/N=C/c1ccncc1)c1ccccc1	7	22	-66	.	-8	1
O=S(=O)(Cc1nc2ccccc2s1)c1ccccc1	-2	57*	-6	5	-13	53
O=C(Nc1sc2c(c1C(=O)O)CCC2)c1cccs1	-2	46*	12	.	-12	-1
Clc1ccc2noc(-c3ccccc3)c2c1	0	-5	-21	-1	-10	-2
COc1cccc(C(=O)N/N=C(\C)CC(=O)Nc2ccc(N(C)C)cc2)c1	1	23	18	6	3	-3
O=C(CC(CC(=O)c1ccccc1)c1ccncc1)c1ccccc1	-2	4	?	-3	-10	1
COc1cccc(NC(=O)CCN2C(=O)c3cccc([N+](=O)[O-])c3C2=O)c1	3	-10	4	0	-1	2
SMILES	Glyco luc inh	esBAF inh	Vif imaging	Wnt bcat act	PfHsp90 yeast 2	MITF act
O=C(CCCc1ccccc1)c1ccc2c(c1)OCCO2	-23	-84	.	-12	-13	-78
COc1cc(NS(=O)(=O)c2ccc(NC(=S)NC(=O)C(C)(C)C)cc2)nc(OC)n1	-1	-3	-13	1	.	0
Cc1cc(C)n2c(Nc3ccc4c(c3)OCCO4)c(-c3ccc(C)o3)nc2n1	-2	83*	-13	24	-7	19
COc1ccc(/C=N/NC(=O)Cc2cccs2)cc1	-2	59*	-5	25	-10	.
N#Cc1cc2cc3c(cc2nc1SCC(=O)N1CCCC1)OCCO3	2	22	19	.	5	87*
C=CCc1ccc(OCCOCCN(C)C)c(OC)c1	0	9	11	.	1	0
Cc1ccc(SCc2cn3ccccc3n2)cc1	-9	38	?	33*	-15	96*
CC(C)(Oc1ccc(F)cc1)C(=O)OCC(=O)c1ccc(S(C)(=O)=O)cc1	1	20	0	1	.	-6
CCc1ccc(-c2nc(CCl)cs2)cc1	-4	28	100*	8	6	24
Cc1cc(OCC(=O)N(C)C2CCCCC2)ccc1Cl	-14	4	7	60*	1	39
NC(=O)C(c1ccc(Br)cc1)c1ccc(C(=O)c2ccccc2)cc1 (stereo not given)	-3	-11	.	0	-24	-15
COCC(=O)Nc1ccc2c(c1)[C@H]1C[C@H](CC(=O)NCc3ccncc3)O[C@@H](CO)[C@H]1O2	.	-4	.	.	.	.
Nc1nc2c(-c3ccc(Br)cc3)nnn2c2ccccc12	-10	16	0	43*	-29	40
COc1ccc(C(=O)N2CCn3c2nc2ccccc23)cc1	2	?	-6	23	22	78
C[C@@H]1CN([C@H](C)CO)C(=O)c2cc(N(C)C)ccc2O[C@@H](C)CCCCO[C@@H]1CN(C)Cc1ccccc1	.	9	.	.	.	.
Cn1ccc2cc(NC(=O)Nc3cccnc3)ccc21	3	56*	6	13	5	71
O=C(CCCC(=O)Nc1ccc(Br)cc1)N/N=C/c1ccccc1	2	2	1	28	32	5
Cn1cccc1/C=N/NC(=O)c1sc2ccccc2c1Cl	1	62*	-9	11	-46	45
O=C(CSCc1ccccc1Cl)Nc1ccc2c(c1)OCCO2	-5	-24	-7	-5	-10	135*
O=C(Cc1ccccc1)Nc1nc(-c2cccs2)cs1	-2	65*	-12	0	-21	?
COc1ccc(NC(=O)/C(=C/c2ccc(OC(C)=O)c(OC)c2)NC(C)=O)cc1	2	.	18	0	5	7
O=C(Nc1ccc(Cl)cc1Cl)c1cc2ccccc2o1	-10	0	1	14	-27	.
Cc1cc(OCC(=O)N(C)C2CCCCC2)cc(C)c1Cl	-2	.	6	-1	-21	45
CCn1nc(C(=O)N2CCc3ccccc3C2)c2ccccc2c1=O	2	0	1	2	2	3
O=C(C[C@@H]1C[C@H]2c3cc(NC(=O)NC4CCCC4)ccc3O[C@H]2[C@@H](CO)O1)NCCN1CCCCC1	.	10	.	.	.	.
Nc1ccc(OCc2ccccc2)cc1	-2	17	14	-4	35	18
